TTR transcr act = TTR transcription activation, primary screen; 92,000 compounds, 1.3% hits; SH-SY5Y TTR promoter Gaussia luciferase, luminescence; 100% = recombinant luciferase protein wells; activation, % at 16.7 µM;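 active = activation above the mean of all tested compounds plus 3 SD, cut at about 9.5% in these data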;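 also: cells exposed to compounds for one day before reading; 0% = median of all test compound wells on the plate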
HuH7 TTR inh = counter-screen for TTR activators: TTR transcription inhibitors in HuH7 cells; shares compounds with TTR transcr act; HuH7 TTR promoter-Gaussia luciferase reporter, luminescence; inhibition, % at 16.7 µM; 1,100 compounds, 4% hits; AID 1117279;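 active = average inhibition above the solvent-only control wells' mean plus 3 SD, cut at about 15% in these data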;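 also: 0% = cells with DMSO only and 100% = cells with inhibitor control FD; inhibitors lower well luminescence so higher value means more inhibition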
TTR act confirm = human TTR transcription activation, confirmation | SHSY5Y TTR promoter Gaussia luciferase, luminescence; 100% = purified Lucia enzyme wells, no cells | activation, % at 16.7 µM | shares compounds with TTR transcr act | AID 1117280 | 1,100 tested, under 10 active;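 active = mean activation above a set limit taken from the earlier primary screen, cut at about 11% in these data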;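 also: 0% = DMSO-treated cells and 100% = recombinant Lucia luciferase without cells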
* marks the source's active call; other numbers are inactive results; ! = a repeat was not active. This excerpt belongs to a sample that is enriched for hits.

SMILES	TTR transcr act	others
COc1ccc(C(=S)N2CCCC2)cc1Br	1
COCCCNC(=O)c1ccc(Cn2c(=O)c3ccccc3n(Cc3ccc(C(C)C)cc3)c2=O)cc1	-2
Cc1c(-c2ccccc2)nc(N)c(C#N)c1-c1cccnc1	12*	HuH7 TTR inh=-6;TTR act confirm=-1
Cc1ccc(C)c(N2CCN(C(c3ccccc3)c3nnnn3C(C)(C)C)CC2)c1 (centres undefined)	0
C[C@H]1[C@@H](NC(=O)c2cccc(C(F)(F)F)c2)CC[C@@]23CCCN2C(=O)CCC[C@@H]13	0
Cc1nc(NCC2CCCO2)c2oc3ccccc3c2n1 (centres undefined)	0
COc1cccc(C2C(C#N)=C(N)Oc3cc(C)n(Cc4ccccn4)c(=O)c32)c1OC (centres undefined)	4
Cc1ccccc1CN1CCCCC(NC(=O)c2ccc(F)cc2F)C1=O (centres undefined)	-1
S=C(Nc1ccccc1Br)OCCN1CCCC12CCC(c1ccccc1)CC2 (centres undefined)	-1
CN(CC(=O)NC(=O)Nc1ccccc1F)Cc1ccccc1F	-1
O=C(Nc1ccc(F)cc1)OC1CC2CC1[C@H]1CCCCN1[C@H]2Cc1ccccc1 (some centres undefined)	4
CCOc1cc(C2NC(=O)NC(C)=C2C(=O)OC(C)CC)cc(Br)c1O (centres undefined)	2
Cc1ccnc(SCc2cc(=O)c(OC(=O)c3ccc(C)c([N+](=O)[O-])c3)co2)n1	-1
N#Cc1c(F)cccc1NCc1cccs1	14*	HuH7 TTR inh=-9;TTR act confirm=1
CCc1c(C)n([O-])c2c([n+]1=O)CCC2	12*	HuH7 TTR inh=-17;TTR act confirm=0
Cn1c2cc(S(C)=O)sc2c2cnn(Cc3cccc(N)c3)c(=O)c21 (centres undefined)	2
COC(=O)[C@]12C[C@H](CC(=O)NCc3cccs3)C(=O)N(Cc3cccc4ccccc34)C1=C[C@H](C1CCCC1)O[C@@H]2C	0
CCCCC1Cc2[nH][nH]c(=O)c2C(c2ccc(Cl)cc2)O1 (centres undefined)	1
CCC(CO)Oc1cc(NCc2ccncc2)c2ncn(C(C)C)c2c1 (centres undefined)	4
Cc1ccc(NC(=O)c2cccc(NC(=O)CC3SC(N4CCCCC4)=NC3=O)c2)nc1 (centres undefined)	9.8*	HuH7 TTR inh=-6;TTR act confirm=0
c1ccc(NC2=NCCN2CC2CCC2)cc1	-1
CN(Cc1ccco1)c1ncnc2ccc(-c3ccc4c(c3)OCO4)cc12	27*!	HuH7 TTR inh=-6;TTR act confirm=0
O=C(COC(=O)/C=C/c1ccc(Cl)cc1)NC1CCCC1	3
Cc1cccc(Cn2cc(COC(=O)NCCc3c[nH]c4ccccc34)nn2)c1	1
CCCCNC(=O)C[C@H]1C[C@@]2(C(=O)OC)C(=C[C@H](COCc3ccccc3)O[C@@H]2C)N(CCc2ccc(OC)c(OC)c2)C1=O	2
SMILES	TTR transcr act	others
CC1CCC2(CCC(=O)N2C[C@@H](O)c2ccccc2)CC1 (some centres undefined)	0
CC1=C(C(=O)OCc2ccccc2)C(c2ccccc2Cl)NC(=O)N1C (centres undefined)	2
CCOc1ccc(-c2csc(N3CCC(C(N)=O)CC3)n2)cc1	-2
O=C(COc1ccccc1)N1CCN(c2ccccc2)CC1	2
CCCC1CCC2(CCCN2CCOC(=S)Nc2cccc(Cl)c2)CC1 (centres undefined)	5
COc1ccc(C)cc1NC(=O)C(=O)NNC(=O)COc1ccc(Cl)cc1	2
CC(C)(C)NC(=O)C(c1cccnc1)N(C(=O)c1cccs1)c1ccc(C(C)(C)C)cc1 (centres undefined)	2
CCOc1cc(CCNC(=O)c2cc(-c3ccccc3)c(N3CCOCC3)s2)ccc1OC	-2
COc1ccc(-n2nc(C(=O)NCC(=O)NCCCN3CCN(C)CC3)c3ccccc3c2=O)cc1	-1
O=C(CSc1ncccn1)N1CCN(Cc2ccccc2)CC1	15*	HuH7 TTR inh=7;TTR act confirm=-1
CCc1ccc(S(=O)(=O)n2c(C)nc3ccccc32)cc1	3
c1ccc(-c2nc3ccccn3c2-c2ccccc2)cc1	-1
Cc1cc(C)c(/C([O-])=C(/C(=S)Nc2ccc(SC(F)F)cc2)[n+]2ccccc2)cc1C	-3
Cc1nc(CC(C)C)cc(C(=O)N2CCCC(Nc3ccc(C)c(C)c3)C2)n1 (centres undefined)	1
CC(C)[C@H](NC(=O)N1c2ccccc2NC(=O)[C@@H]1C(C)C)C(=O)N[C@@H](C(=O)O)c1ccccc1	27*
O=C1CSCC(=O)N1c1ccccc1	34*	HuH7 TTR inh=-9;TTR act confirm=0
O=C(NCC(c1ccccc1)c1ccccc1)[C@H](Cc1ccccc1)NC1(C(=O)NC2CCCCC2)CCCCCC1	2
Cc1nc(N2CCN(C(=O)COc3ccccc3C)CC2)c2c3c(sc2n1)CCCC3	2
c1cc2c(cc1C1=Nn3c(nnc3C3CCCCC3)SC1)OCO2	9.9*	HuH7 TTR inh=30*;TTR act confirm=-1
CCCNC(=O)Nc1ccc2c(c1)C(=O)N(C)[C@H]1CC[C@@H](CC(=O)OC)O[C@H]1CO2	-1
Cc1ccc(N(CC(=O)NC(C)C)C(=O)CCC(=O)Nc2nccs2)cc1	2
CCCC1CCC2(CC1)CCC2OC(=S)Nc1cccc(I)c1 (centres undefined)	1
C[C@@H]1CCN(C2CC2)S(=O)(=O)c2ccc(N3CC[C@H](N(C)C)C3)cc2O1	2
Cc1cn(CC(=O)c2ccccc2)c2ccccc12	0
COc1cccc(NC(=O)N(C2CCCCC2)C(C)c2cccs2)c1 (centres undefined)	13*	HuH7 TTR inh=-11;TTR act confirm=-1
SMILES	TTR transcr act	others
O=C(CN1C(=O)CSc2ccc(S(=O)(=O)N3CCCCC3)cc21)NCc1cccnc1	11*	HuH7 TTR inh=-13;TTR act confirm=-1
O=C(Nc1ccccc1N1CCCCC1)c1cnccn1	2
O=C(OCC#CCSc1nnc(-c2ccccc2Cl)o1)c1ccc(F)cc1	0
O=C(NN1C(=O)C2CC=C(Cl)CC2C1=O)c1ccncc1 (centres undefined)	12*	HuH7 TTR inh=2;TTR act confirm=-1
Cc1ccc(S(=O)(=O)NCC2CN(S(=O)(=O)c3ccc(C)cc3)c3ccccc3C(=O)N2c2ccc(F)cc2)cc1 (centres undefined)	0
O=C(NCCNc1nccc(C(F)(F)F)n1)c1cccc(C(F)(F)F)c1	-2
COC(=O)[C@]12C[C@H](CC(=O)NCc3cccc4ccccc34)C(=O)N(Cc3ccco3)C1=C[C@H](COCc1ccccc1)O[C@@H]2C	0
COC(=O)[C@]12CCCCC=C1N(Cc1ccc(OC)cc1)C(=O)[C@@H]2CC(=O)NCC12CC3CC(CC(C3)C1)C2	-2
CCC/C(=N\NC(=O)c1ccccc1C)c1ccccc1	10*	HuH7 TTR inh=4;TTR act confirm=-1
Cc1ccccc1CN1CCCCC(NC(=O)c2ccccc2C(F)(F)F)C1=O (centres undefined)	1
Cc1cc2c(NC(=O)Nc3ccc(C(F)(F)F)cc3)cccc2nn1	0
CCCC1CCC2(CCCN2CCOC(=O)Nc2ccc(Br)cc2)CC1 (centres undefined)	0
CCCC/C=C1/[C@H](CC)N(C)C2=N[C@@H](c3ccccc3)CC(=O)N21	-1
CCCCN1CN2CCc3ccccc3C2CS1(=O)=O (centres undefined)	4
Cc1ccc(S(=O)(=O)N2[C@@H](c3ccc(F)cc3)C(C(=O)O)=CC[C@H]2c2cccc(Cl)c2)cc1	1
CC(C)C[C@H]1COc2cccc(F)c2S(=O)(=O)N1Cc1cn(CCC2OCCCO2)nn1	2
Cc1nn(C)cc1NC(=O)C[C@H]1CC[C@H]2[C@@H](COc3ccc(NC(=O)Nc4ccccc4)cc3C(=O)N2C)O1	4
O=S1(=O)N[C@H](Cc2ccccc2)COc2cc(Br)ccc21	-2

Source: PubChem
